From the supplement of paper PMC7724964

T1: IRS1 157-267 IRS (domain begin residue: 157, domain end residue: 267), P35568
T1 chain: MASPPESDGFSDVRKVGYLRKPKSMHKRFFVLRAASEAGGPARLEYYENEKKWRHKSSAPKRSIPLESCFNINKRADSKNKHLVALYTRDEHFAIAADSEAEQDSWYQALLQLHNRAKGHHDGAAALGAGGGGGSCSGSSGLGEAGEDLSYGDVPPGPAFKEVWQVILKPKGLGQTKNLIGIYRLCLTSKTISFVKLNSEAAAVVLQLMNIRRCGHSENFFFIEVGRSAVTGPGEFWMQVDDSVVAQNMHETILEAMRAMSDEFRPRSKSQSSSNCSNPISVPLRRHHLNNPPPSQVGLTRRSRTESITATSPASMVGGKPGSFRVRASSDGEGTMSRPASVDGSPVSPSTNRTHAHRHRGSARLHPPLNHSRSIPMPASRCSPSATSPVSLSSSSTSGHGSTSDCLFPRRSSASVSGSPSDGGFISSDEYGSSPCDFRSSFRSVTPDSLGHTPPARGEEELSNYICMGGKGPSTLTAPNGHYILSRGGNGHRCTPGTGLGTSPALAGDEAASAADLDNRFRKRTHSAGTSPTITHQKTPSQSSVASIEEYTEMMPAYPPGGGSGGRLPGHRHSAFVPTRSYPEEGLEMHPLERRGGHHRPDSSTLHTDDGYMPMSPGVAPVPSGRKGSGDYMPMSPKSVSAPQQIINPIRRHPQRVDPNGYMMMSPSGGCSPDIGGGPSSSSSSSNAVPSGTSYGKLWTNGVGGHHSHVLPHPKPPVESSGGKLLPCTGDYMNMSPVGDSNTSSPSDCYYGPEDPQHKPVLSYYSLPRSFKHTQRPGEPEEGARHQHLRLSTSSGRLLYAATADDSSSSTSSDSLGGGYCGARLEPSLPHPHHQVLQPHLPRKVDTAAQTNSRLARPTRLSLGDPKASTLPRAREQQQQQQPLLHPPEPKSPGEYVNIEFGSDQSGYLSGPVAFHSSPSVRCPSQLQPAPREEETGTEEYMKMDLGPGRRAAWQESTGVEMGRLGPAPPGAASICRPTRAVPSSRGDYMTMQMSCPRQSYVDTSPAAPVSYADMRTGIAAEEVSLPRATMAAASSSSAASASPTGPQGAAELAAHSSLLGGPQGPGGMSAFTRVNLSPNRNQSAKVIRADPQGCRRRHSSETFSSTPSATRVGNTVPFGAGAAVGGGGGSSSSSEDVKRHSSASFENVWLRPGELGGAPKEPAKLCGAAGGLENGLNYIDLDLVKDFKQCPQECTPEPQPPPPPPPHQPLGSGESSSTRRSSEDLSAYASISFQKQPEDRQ

T2: LBR 1-67 LBR_tudor (domain begin residue: 1, domain end residue: 67), Q14739
T2 chain: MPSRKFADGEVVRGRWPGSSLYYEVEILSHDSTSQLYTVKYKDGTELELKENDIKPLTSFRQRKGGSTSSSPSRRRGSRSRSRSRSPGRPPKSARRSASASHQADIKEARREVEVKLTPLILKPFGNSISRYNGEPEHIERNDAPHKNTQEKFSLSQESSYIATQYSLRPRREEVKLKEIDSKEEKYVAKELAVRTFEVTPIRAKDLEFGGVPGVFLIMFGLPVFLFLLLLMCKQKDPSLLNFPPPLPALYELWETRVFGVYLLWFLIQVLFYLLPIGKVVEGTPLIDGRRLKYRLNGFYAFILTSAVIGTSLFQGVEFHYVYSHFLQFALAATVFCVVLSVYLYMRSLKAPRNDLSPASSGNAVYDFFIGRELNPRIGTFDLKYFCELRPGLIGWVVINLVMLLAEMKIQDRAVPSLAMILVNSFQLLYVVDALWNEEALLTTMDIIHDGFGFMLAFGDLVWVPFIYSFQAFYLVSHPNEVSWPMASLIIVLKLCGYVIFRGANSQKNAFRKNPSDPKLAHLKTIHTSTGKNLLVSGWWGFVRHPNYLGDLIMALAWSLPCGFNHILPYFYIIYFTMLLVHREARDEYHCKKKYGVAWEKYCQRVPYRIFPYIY

T3: ZGPAT 120-268 zf-CCCH+TUDOR (domain begin residue: 120, domain end residue: 268), Q8N5A5
T3 chain: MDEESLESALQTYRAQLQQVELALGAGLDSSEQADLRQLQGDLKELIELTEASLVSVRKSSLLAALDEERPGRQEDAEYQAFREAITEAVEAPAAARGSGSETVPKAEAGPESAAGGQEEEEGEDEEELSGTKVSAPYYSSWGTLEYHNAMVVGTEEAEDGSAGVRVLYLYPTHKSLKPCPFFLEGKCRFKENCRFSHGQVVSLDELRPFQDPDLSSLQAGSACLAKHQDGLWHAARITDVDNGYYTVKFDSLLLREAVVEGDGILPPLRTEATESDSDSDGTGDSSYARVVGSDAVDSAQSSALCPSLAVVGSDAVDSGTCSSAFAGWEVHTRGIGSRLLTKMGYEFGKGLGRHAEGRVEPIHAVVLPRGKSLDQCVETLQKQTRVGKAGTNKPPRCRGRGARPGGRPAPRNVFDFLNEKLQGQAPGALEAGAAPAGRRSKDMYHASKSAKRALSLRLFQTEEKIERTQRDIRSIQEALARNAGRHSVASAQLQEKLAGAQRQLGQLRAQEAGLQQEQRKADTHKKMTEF

T4: LRP5 340-601 Ldl_recept_b (domain begin residue: 340, domain end residue: 601), O75197
T4 chain: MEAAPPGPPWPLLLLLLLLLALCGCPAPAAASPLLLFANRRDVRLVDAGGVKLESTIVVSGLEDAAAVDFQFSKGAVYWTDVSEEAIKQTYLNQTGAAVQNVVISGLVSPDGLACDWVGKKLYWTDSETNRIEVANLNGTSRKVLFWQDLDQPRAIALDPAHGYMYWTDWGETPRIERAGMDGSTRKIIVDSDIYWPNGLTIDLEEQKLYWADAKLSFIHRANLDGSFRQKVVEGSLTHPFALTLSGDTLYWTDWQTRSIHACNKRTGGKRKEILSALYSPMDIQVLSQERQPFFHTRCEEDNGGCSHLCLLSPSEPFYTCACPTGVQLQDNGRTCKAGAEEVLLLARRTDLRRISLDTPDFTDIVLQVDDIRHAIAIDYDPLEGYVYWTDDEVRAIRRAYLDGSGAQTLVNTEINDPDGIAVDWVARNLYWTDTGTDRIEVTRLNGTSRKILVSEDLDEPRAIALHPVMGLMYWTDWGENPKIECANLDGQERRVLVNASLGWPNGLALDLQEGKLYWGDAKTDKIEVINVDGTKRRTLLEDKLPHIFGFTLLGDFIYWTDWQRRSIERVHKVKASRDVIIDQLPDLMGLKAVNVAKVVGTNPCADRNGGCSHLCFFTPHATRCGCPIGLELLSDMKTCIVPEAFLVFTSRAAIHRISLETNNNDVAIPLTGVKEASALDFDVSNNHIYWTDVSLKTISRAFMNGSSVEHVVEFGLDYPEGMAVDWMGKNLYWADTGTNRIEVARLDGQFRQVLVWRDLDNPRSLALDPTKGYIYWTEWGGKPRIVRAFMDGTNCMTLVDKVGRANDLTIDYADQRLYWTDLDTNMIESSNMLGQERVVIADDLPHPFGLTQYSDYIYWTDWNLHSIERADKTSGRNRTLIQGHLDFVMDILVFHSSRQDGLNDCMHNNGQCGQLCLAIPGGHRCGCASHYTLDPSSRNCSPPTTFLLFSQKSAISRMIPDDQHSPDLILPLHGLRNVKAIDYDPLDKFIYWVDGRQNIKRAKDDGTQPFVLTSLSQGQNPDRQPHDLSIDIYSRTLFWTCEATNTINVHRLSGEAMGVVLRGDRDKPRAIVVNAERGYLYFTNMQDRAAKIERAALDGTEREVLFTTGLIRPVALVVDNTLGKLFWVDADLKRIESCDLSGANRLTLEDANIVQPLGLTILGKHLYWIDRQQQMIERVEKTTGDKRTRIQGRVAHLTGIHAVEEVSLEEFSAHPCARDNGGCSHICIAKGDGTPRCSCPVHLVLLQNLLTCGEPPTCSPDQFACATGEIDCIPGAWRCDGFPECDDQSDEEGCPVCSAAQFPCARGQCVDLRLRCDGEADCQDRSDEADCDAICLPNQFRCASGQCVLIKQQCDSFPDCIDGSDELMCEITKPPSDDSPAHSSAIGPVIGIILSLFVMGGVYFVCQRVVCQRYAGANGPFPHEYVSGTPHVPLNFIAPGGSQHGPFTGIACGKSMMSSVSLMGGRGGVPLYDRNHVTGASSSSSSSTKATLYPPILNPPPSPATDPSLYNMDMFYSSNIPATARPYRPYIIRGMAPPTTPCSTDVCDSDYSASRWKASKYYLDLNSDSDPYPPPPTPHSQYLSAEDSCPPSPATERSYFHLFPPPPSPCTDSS


Target: KPNB1 1-876 IBN_N+Arm (domain begin residue: 1, domain end residue: 876), Q14974
Sequence (Q14974 whole entry): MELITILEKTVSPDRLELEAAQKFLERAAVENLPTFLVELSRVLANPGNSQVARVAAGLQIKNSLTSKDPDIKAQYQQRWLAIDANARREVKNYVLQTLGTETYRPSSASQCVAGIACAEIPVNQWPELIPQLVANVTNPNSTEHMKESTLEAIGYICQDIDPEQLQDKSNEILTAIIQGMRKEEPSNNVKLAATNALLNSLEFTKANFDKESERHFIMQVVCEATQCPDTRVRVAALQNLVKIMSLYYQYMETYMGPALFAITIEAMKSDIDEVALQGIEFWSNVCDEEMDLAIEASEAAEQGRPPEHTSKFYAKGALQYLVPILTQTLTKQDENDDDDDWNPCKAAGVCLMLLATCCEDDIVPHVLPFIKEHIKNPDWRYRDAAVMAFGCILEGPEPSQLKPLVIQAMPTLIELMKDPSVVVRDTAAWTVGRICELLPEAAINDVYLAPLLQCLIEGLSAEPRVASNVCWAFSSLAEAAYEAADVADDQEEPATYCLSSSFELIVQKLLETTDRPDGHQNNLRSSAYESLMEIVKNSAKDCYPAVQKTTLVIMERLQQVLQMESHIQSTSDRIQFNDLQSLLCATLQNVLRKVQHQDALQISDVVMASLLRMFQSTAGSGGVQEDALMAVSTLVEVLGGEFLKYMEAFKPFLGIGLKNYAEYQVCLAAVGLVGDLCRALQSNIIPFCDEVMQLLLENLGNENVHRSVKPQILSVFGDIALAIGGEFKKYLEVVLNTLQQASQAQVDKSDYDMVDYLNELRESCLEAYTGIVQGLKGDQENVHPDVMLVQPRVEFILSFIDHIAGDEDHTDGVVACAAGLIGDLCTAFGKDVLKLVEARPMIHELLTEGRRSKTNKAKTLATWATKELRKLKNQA
Test: phage ELISA signal ratio (GST-PRM binding over GST background); higher = stronger binding of peptide-phage to the PRM
Method in brief: (§1)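 Five rounds of selection were carried out against human peptide recognition domains fused to the C-terminus of glutathione S-transferase (GST) and expressed in 96-well plates. The M13 phage library presented randomized hexadecapeptides, cysteine-free and glycine-flanked, on the gene-8 major coat protein. For each value, the phage ELISA signal on the GST-domain fusion was divided by the signal on GST alone.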

Binder | phage ELISA signal ratio
WDWVVREMSFDEVFIF | 20.4
WISFPFSDWQGDLFTF | 10.3
LDWVSMFEDNSSQFSV | 17.2
PWPQEYTTDLTSVFWF | 19.7
WVETSTYPEWPAVFVF | 16.3
PHEFQWALWPSGVFVF | 14

Target: KDM6A 1-520 TPR_8 (domain begin residue: 1, domain end residue: 520), O15550
Sequence (O15550 whole entry): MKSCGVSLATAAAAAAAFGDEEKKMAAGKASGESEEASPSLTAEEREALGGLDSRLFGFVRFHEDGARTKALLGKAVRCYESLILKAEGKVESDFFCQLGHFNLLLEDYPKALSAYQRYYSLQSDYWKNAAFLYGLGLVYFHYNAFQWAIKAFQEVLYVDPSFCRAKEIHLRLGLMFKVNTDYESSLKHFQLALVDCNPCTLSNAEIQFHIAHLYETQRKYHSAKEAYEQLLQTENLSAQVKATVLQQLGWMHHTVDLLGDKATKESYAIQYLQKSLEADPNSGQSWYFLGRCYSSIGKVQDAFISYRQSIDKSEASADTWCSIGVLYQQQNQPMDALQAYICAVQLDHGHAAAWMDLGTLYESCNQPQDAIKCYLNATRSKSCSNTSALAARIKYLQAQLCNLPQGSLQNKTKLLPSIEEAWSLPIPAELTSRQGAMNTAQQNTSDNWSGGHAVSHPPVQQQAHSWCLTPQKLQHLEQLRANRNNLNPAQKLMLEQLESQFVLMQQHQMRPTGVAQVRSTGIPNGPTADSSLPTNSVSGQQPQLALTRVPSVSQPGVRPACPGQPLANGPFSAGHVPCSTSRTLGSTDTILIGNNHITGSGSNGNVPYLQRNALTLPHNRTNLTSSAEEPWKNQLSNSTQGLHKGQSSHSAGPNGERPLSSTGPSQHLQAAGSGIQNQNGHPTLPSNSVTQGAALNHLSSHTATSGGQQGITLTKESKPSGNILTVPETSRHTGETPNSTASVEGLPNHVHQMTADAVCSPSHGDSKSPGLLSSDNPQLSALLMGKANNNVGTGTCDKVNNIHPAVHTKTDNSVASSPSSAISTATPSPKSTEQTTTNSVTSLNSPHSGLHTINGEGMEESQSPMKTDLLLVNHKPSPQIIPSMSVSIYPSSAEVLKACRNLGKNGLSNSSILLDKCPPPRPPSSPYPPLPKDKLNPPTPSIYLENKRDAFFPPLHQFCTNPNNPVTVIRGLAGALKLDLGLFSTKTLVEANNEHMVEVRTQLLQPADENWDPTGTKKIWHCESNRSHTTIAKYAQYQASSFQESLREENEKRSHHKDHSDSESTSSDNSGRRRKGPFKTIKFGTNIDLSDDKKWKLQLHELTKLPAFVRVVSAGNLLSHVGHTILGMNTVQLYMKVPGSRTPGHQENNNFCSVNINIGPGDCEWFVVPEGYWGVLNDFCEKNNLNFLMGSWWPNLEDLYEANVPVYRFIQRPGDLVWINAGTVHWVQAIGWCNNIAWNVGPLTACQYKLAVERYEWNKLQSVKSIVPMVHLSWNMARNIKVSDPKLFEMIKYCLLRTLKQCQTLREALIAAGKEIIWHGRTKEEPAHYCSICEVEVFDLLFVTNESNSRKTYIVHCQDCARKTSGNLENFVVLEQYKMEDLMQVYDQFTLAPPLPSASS
Test: as above
Method in brief: as §1

Binder | phage ELISA signal ratio
MDMIWDQILPDQFLSK | 6.37
WGWDDIPALQEMKPTN | 7.16
WSWPDLDVVQDMIVAE | 5.09
DNAMVIWHSTTELYQH | 3.82
HYMEMLYEQLAISQAI | 5.05
QWLEWISPEIDFTPME | 3.57
NYIEHMYDSMMYGSMT | 8.78
YHWDNLLEPTIQTYMG | 7.69
WENIWDDMIEQIIIPQ | 8.83

Target: HSPA9 438-651 HSP70 (domain begin residue: 438, domain end residue: 651), P38646
Sequence (P38646 whole entry): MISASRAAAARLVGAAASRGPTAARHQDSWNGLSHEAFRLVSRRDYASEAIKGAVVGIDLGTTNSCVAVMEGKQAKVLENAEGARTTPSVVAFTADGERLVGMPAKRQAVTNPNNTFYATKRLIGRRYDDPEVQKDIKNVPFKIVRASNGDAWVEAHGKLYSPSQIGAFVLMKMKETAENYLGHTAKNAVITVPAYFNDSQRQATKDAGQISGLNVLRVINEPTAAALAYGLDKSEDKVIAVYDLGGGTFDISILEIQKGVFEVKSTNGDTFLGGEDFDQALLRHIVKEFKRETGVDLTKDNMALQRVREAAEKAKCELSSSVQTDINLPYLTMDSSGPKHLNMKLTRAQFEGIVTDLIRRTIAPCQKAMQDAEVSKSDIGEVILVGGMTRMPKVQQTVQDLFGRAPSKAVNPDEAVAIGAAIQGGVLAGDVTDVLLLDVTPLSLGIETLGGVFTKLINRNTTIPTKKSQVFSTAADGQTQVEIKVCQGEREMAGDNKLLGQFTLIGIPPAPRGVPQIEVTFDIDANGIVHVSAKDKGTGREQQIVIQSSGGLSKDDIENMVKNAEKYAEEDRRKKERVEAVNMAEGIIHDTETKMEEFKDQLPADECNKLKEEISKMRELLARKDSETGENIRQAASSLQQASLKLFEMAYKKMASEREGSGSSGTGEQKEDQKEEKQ
Test: as above
Method in brief: as §1

Binder | phage ELISA signal ratio
VITMDQSQWDDVMFWL | 27.3
PTLLLWQQIDQVMMKK | 20.8
PYGLTAEGYERFLWLV | 28

Target: T1, IRS1 157-267 IRS (domain begin residue: …
Test: as above
Method in brief: as §1

Binder | phage ELISA signal ratio
DLVDWMSATWNENPWY | 20.7
IWTWEYNPHYEIIHDM | 18.6
WIPADFQEWMELVAYD | 22.4

Target: KARS 71-214 tRNA_anti-codon (domain begin residue: 71, domain end residue: 214), Q15046
Sequence (Q15046 whole entry, looked up, tested part not stated): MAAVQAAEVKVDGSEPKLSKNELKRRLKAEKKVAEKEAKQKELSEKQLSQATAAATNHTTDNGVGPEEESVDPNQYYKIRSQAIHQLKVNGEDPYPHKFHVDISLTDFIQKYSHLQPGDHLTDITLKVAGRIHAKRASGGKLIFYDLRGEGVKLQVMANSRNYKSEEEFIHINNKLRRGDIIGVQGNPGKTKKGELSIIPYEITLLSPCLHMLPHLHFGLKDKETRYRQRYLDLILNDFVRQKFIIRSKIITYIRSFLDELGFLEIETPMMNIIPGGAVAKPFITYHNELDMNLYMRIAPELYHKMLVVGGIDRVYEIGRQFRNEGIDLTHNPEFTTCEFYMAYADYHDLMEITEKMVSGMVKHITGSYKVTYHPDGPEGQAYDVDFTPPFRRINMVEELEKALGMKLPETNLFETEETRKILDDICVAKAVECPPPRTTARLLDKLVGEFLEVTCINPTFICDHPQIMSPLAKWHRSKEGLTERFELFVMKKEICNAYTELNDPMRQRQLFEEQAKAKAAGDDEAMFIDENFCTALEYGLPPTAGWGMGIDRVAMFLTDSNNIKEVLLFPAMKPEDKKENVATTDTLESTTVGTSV
Test: as above
Method in brief: as §1

Binder | phage ELISA signal ratio
EQWEIEWLEHFNTYWE | 17.2

Target: T2, LBR 1-67 LBR_tudor (domain begin …
Test: as above
Method in brief: as §1

Binder | phage ELISA signal ratio
PFTAFFVMMEWVQVPK | 2.52
YNFIESMYTMEPMPMH | 3.33
QQQKHPNFALHYHQDQ | 6.64

Target: SETD1A 2-220 RRM_1 (domain begin residue: 2, domain end residue: 220), O15047
Test: as above
Method in brief: as §1

Binder | phage ELISA signal ratio
YNFIESMYTMEPMPMH | 4.24

Target: T3, ZGPAT 120-268 zf-CCCH+TUDOR (domain …
Test: as above
Method in brief: as §1

Binder | phage ELISA signal ratio
YNFIESMYTMEPMPMH | 3.65

Target: KMT2C 1055-1137 PHD (domain begin residue: 1055, domain end residue: 1137)
Test: as above
Method in brief: as §1

Binder | phage ELISA signal ratio
DNYMESMYEAMGDPKK | 6.88
FETLEVIPGLGEFFKQ | 6.9

Target: T4, LRP5 340-601 Ldl_recept_b (domain begin …
Test: as above
Method in brief: as §1

Binder | phage ELISA signal ratio
EWSSNEWWDAYSAMTV | 7.31
